PubChem BioAssay AID1159580 (chemical genetic matrix, 2015)
The whole screen tested about 5,500 compounds, of which about 2,000 (36%) were called active. Not shown: some 18% with an inconclusive outcome. Cut-off read from the data, not from the text of the source: active = normalized growth mostly below about 0.91 (no sharp cut-off); inconclusive = no clear call, values can overlap the other calls; inactive = mostly above about 0.92. The list shows a part of the results.

Assay: chemical genetic growth profiling, strain panel (AID 1159580);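 note: tested at 20 µM; growth read once vehicle control cultures reached saturation at 30 °C; 1 = growth at the plate median or of vehicle wells; lower values mean less growth of the strain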
Settings: S. cerevisiae deletion strains, growth OD

Measured: normalized growth

CC(=O)CSc1nnc(-c2ccc(C(C)(C)C)cc2)n1-c1ccc(Cl)cc1
inactive: locus YAR019C, strain CDC15, active compounds read low 0.982 | locus YBL105C, strain PKC1, active compounds read low 0.974 | locus YBR135W, strain CKS1, active compounds read low 0.973 | locus YBR136W, strain MEC1, active compounds read low 0.987 | locus YBR160W, strain CDC28, active compounds read low 0.976 | locus YDL017W, strain CDC7, active compounds read low 0.983 | locus YDL028C, strain MPS1, active compounds read low 0.976 | locus YDL101C, strain DUN1, active compounds read low 0.974 | locus YDL108W, strain KIN28, active compounds read low 0.982 | locus YDL132W, strain cdc53, active compounds read low 0.972 | locus YDL214C, strain PRR2, active compounds read low 0.959 | locus YDR052C, strain DBF4, active compounds read low 0.986 | locus YDR054C, strain cdc34, active compounds read low 0.971 | locus YDR226W, strain ADK1, active compounds read low 0.973 | locus YDR477W, strain SNF1, active compounds read low 0.958 | locus YER123W, strain YCK3, active compounds read low 0.953 | locus YER133W, strain GLC7, active compounds read low 0.969 | locus YFL009W, strain cdc4, active compounds read low 0.977 | locus YFL029C, strain CAK1, active compounds read low 0.987 | locus YFR003C, strain YPI1, active compounds read low 0.984 | locus YFR019W, strain FAB1, active compounds read low 1 | locus YFR028C, strain CDC14, active compounds read low 0.977 | locus YGR040W, strain KSS1, active compounds read low 0.965 | locus YGR052W, strain FMP48, active compounds read low 1.02 | locus YGR092W, strain DBF2, active compounds read low 0.987 | locus YHR079C, strain IRE1, active compounds read low 0.99 | locus YHR082C, strain KSP1, active compounds read low 1.04 | locus YHR205W, strain SCH9, active compounds read low 0.976 | locus YIL147C, strain SLN1, active compounds read low 0.983 | locus YJL095W, strain BCK1, active compounds read low 0.926 | locus YJL128C, strain PBS2, active compounds read low 0.927 | locus YJL157C, strain FAR1, active compounds read low 0.986 | locus YJR016C, strain ILV3, active compounds read low 0.982 | locus YJR066W, strain TOR1 (second series), active compounds read low 0.984 | locus YJR066W, strain TOR1, active compounds read low 0.972 | locus YKL048C, strain ELM1, active compounds read low 0.969 | locus YKL067W, strain YNK1, active compounds read low 0.947 | locus YKL101W, strain HSL1, active compounds read low 0.973 | locus YKL193C, strain SDS22, active compounds read low 0.981 | locus YKL203C, strain TOR2, active compounds read low 1.05 | locus YLR113W, strain HOG1, active compounds read low 0.914 | locus YLR133W, strain CKI1, active compounds read low 0.99 | locus YLR403W, strain SFP1, active compounds read low 0.984 | locus YML070W, strain DAK1, active compounds read low 0.97 | locus YMR001C, strain CDC5, active compounds read low 0.985 | locus YMR205C, strain PFK2 (second series), active compounds read low 0.97 | locus YMR277W, strain FCP1, active compounds read low 0.978 | locus YNL006W, strain LST8, active compounds read low 0.98 | locus YNL020C, strain ARK1, active compounds read low 0.999 | locus YNL161W, strain CBK1, active compounds read low 0.984 | locus YNL183C, strain NPR1, active compounds read low 1.01 | locus YNL207W, strain RIO2, active compounds read low 0.988 | locus YNL222W, strain SSU72, active compounds read low 0.97 | locus YNL307C, strain MCK1 (second series), active compounds read low 0.996 | locus YOL078W, strain AVO1, active compounds read low 0.984 | locus YOL136C, strain PFK27, active compounds read low 0.983 | locus YOR061W, strain CKA2, active compounds read low 0.976 | locus YOR119C, strain RIO1, active compounds read low 0.98 | locus YOR231W, strain MKK1, active compounds read low 0.97 | locus YOR329C, strain SCD5, active compounds read low 0.977 | locus YPL031C, strain PHO85, active compounds read low 0.953 | locus YPL153C, strain RAD53, active compounds read low 0.972 | locus YPL204W, strain HRR25, active compounds read low 0.958 | locus YPL209C, strain IPL1, active compounds read low 0.984 | locus YPL256C, strain CLN2, active compounds read low 0.918 | locus YPR025C, strain CCL1, active compounds read low 0.976 | locus YPR106W, strain ISR1, active compounds read low 0.974 | locus YPR111W, strain DBF20, active compounds read low 0.965 | strain NNK1, active compounds read low 0.997 | strain TSCII, active compounds read low 0.99
active: locus YHR030C, strain SLT2, active compounds read low 0.797
